# In publication PMC11062922 (Nature Chemical Biology, 2023):
# Read-outs that look alike come from different tables or passages of the source.
# What was measured:
# PRKD3 = conditions: read-out: apparent Kd, n = 1
# Q6ZSR9 = Q6ZSR9 (human, UniProt Q6ZSR9); conditions: read-out: apparent Kd, n = 1
# Chain of Q6ZSR9 (Q6ZSR9 whole entry, looked up): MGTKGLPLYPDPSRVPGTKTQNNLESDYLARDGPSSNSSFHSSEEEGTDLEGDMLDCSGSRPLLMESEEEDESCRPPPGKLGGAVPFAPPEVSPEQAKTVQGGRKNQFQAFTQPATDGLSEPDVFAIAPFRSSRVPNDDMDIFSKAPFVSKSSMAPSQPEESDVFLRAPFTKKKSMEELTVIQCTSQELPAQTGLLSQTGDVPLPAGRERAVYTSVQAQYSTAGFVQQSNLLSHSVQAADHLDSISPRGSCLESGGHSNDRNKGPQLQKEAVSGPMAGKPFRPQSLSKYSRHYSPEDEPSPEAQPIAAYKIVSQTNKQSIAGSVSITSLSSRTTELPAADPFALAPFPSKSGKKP
substance,measurement,setting,value
Lestaurtinib,potency estimated from few doses,"PRKD3; compound concentrations:100 nM and 1000 nM (sheet 'Lestaurtinib' of Supplementary Table 1),run:Lestaurtinib_02766_R2,Plate:MR027",74.6 nM
same,potency estimated from few doses,"PRKD3; compound concentrations:100 nM and 1000 nM (sheet 'Lestaurtinib' of Supplementary Table 1),run:Lestaurtinib_02768_R3,Plate:MR028",59.1 nM
same,potency estimated from few doses,"PRKD3; compound concentrations:100 nM and 1000 nM (sheet 'Lestaurtinib' of Supplementary Table 1),run:Lestaurtinib_02795_R2,Plate:MR022",79.8 nM
same,potency estimated from few doses,"PRKD3; compound concentrations:100 nM and 1000 nM (sheet 'Lestaurtinib' of Supplementary Table 1),run:Lestaurtinib_02802_R1,Plate:MR029",83.1 nM
same,potency estimated from few doses,"PRKD3; compound concentrations:100 nM and 1000 nM (sheet 'Lestaurtinib' of Supplementary Table 1),run:Lestaurtinib_02802_R3,Plate:MR029",82.7 nM
same,potency estimated from few doses,"PRKD3; compound concentrations:100 nM and 1000 nM (sheet 'Lestaurtinib' of Supplementary Table 1),run:Lestaurtinib_02896_R1,Plate:MR030",61.8 nM
same,potency estimated from few doses,"PRKD3; compound concentrations:100 nM and 1000 nM (sheet 'Lestaurtinib' of Supplementary Table 1),run:Lestaurtinib_02896_R2,Plate:MR030",80.6 nM
same,potency estimated from few doses,"PRKD3; compound concentrations:100 nM and 1000 nM (sheet 'Lestaurtinib' of Supplementary Table 1),run:Lestaurtinib_02896_R3,Plate:MR030",92.2 nM
same,potency estimated from few doses,"PRKD3; compound concentrations:100 nM and 1000 nM (sheet 'Lestaurtinib' of Supplementary Table 1),run:Lestaurtinib_03172_R3,Plate:MR031",90.1 nM
same,potency estimated from few doses,"PRKD3; compound concentrations:100 nM and 1000 nM (sheet 'Lestaurtinib' of Supplementary Table 1),run:Lestaurtinib_03252_R1,Plate:MR032",43.4 nM
same,potency estimated from few doses,"PRKD3; compound concentrations:100 nM and 1000 nM (sheet 'Lestaurtinib' of Supplementary Table 1),run:Lestaurtinib_03252_R2,Plate:MR032",30.6 nM
same,potency estimated from few doses,"PRKD3; compound concentrations:100 nM and 1000 nM (sheet 'Lestaurtinib' of Supplementary Table 1),run:Lestaurtinib_03260_R2,Plate:MR033",96.7 nM
same,potency estimated from few doses,"PRKD3; compound concentrations:100 nM and 1000 nM (sheet 'Lestaurtinib' of Supplementary Table 1),run:Lestaurtinib_03260_R3,Plate:MR033",91.2 nM
same,potency estimated from few doses,"Q6ZSR9; compound concentrations:100 nM and 1000 nM (sheet 'Lestaurtinib' of Supplementary Table 1),run:Lestaurtinib_02339_R1,Plate:MR001",78.9 nM
same,potency estimated from few doses,"Q6ZSR9; compound concentrations:100 nM and 1000 nM (sheet 'Lestaurtinib' of Supplementary Table 1),run:Lestaurtinib_02339_R3,Plate:MR001",48.8 nM
same,potency estimated from few doses,"Q6ZSR9; compound concentrations:100 nM and 1000 nM (sheet 'Lestaurtinib' of Supplementary Table 1),run:Lestaurtinib_02364_R1,Plate:MR002",68.5 nM
same,potency estimated from few doses,"Q6ZSR9; compound concentrations:100 nM and 1000 nM (sheet 'Lestaurtinib' of Supplementary Table 1),run:Lestaurtinib_02364_R2,Plate:MR002",68.1 nM
same,potency estimated from few doses,"Q6ZSR9; compound concentrations:100 nM and 1000 nM (sheet 'Lestaurtinib' of Supplementary Table 1),run:Lestaurtinib_02364_R3,Plate:MR002",78.6 nM
same,potency estimated from few doses,"Q6ZSR9; compound concentrations:100 nM and 1000 nM (sheet 'Lestaurtinib' of Supplementary Table 1),run:Lestaurtinib_02367_R1,Plate:MR003",62.7 nM
same,potency estimated from few doses,"Q6ZSR9; compound concentrations:100 nM and 1000 nM (sheet 'Lestaurtinib' of Supplementary Table 1),run:Lestaurtinib_02367_R2,Plate:MR003",66.7 nM
same,potency estimated from few doses,"Q6ZSR9; compound concentrations:100 nM and 1000 nM (sheet 'Lestaurtinib' of Supplementary Table 1),run:Lestaurtinib_02367_R3,Plate:MR003",78.8 nM
same,potency estimated from few doses,"Q6ZSR9; compound concentrations:100 nM and 1000 nM (sheet 'Lestaurtinib' of Supplementary Table 1),run:Lestaurtinib_02381_R1,Plate:MR004",69.4 nM
same,potency estimated from few doses,"Q6ZSR9; compound concentrations:100 nM and 1000 nM (sheet 'Lestaurtinib' of Supplementary Table 1),run:Lestaurtinib_02381_R2,Plate:MR004",64.6 nM
same,potency estimated from few doses,"Q6ZSR9; compound concentrations:100 nM and 1000 nM (sheet 'Lestaurtinib' of Supplementary Table 1),run:Lestaurtinib_02407_R1,Plate:MR005",62.3 nM
same,potency estimated from few doses,"Q6ZSR9; compound concentrations:100 nM and 1000 nM (sheet 'Lestaurtinib' of Supplementary Table 1),run:Lestaurtinib_02407_R2,Plate:MR005",71.9 nM
same,potency estimated from few doses,"Q6ZSR9; compound concentrations:100 nM and 1000 nM (sheet 'Lestaurtinib' of Supplementary Table 1),run:Lestaurtinib_02407_R3,Plate:MR005",68.5 nM
same,potency estimated from few doses,"Q6ZSR9; compound concentrations:100 nM and 1000 nM (sheet 'Lestaurtinib' of Supplementary Table 1),run:Lestaurtinib_02422_R1,Plate:MR006",72.4 nM
same,potency estimated from few doses,"Q6ZSR9; compound concentrations:100 nM and 1000 nM (sheet 'Lestaurtinib' of Supplementary Table 1),run:Lestaurtinib_02422_R2,Plate:MR006",20.6 nM
same,potency estimated from few doses,"Q6ZSR9; compound concentrations:100 nM and 1000 nM (sheet 'Lestaurtinib' of Supplementary Table 1),run:Lestaurtinib_02437_R2,Plate:MR007",55.6 nM
same,potency estimated from few doses,"Q6ZSR9; compound concentrations:100 nM and 1000 nM (sheet 'Lestaurtinib' of Supplementary Table 1),run:Lestaurtinib_02437_R3,Plate:MR007",9.66 nM
same,potency estimated from few doses,"Q6ZSR9; compound concentrations:100 nM and 1000 nM (sheet 'Lestaurtinib' of Supplementary Table 1),run:Lestaurtinib_02438_R3,Plate:MR008",74.8 nM
same,potency estimated from few doses,"Q6ZSR9; compound concentrations:100 nM and 1000 nM (sheet 'Lestaurtinib' of Supplementary Table 1),run:Lestaurtinib_02443_R1,Plate:MR009",51.6 nM
same,potency estimated from few doses,"Q6ZSR9; compound concentrations:100 nM and 1000 nM (sheet 'Lestaurtinib' of Supplementary Table 1),run:Lestaurtinib_02443_R2,Plate:MR009",62.7 nM
same,potency estimated from few doses,"Q6ZSR9; compound concentrations:100 nM and 1000 nM (sheet 'Lestaurtinib' of Supplementary Table 1),run:Lestaurtinib_02443_R3,Plate:MR009",77.8 nM
same,potency estimated from few doses,"Q6ZSR9; compound concentrations:100 nM and 1000 nM (sheet 'Lestaurtinib' of Supplementary Table 1),run:Lestaurtinib_02473_R1,Plate:MR010",78.4 nM
same,potency estimated from few doses,"Q6ZSR9; compound concentrations:100 nM and 1000 nM (sheet 'Lestaurtinib' of Supplementary Table 1),run:Lestaurtinib_02473_R2,Plate:MR010",61 nM
same,potency estimated from few doses,"Q6ZSR9; compound concentrations:100 nM and 1000 nM (sheet 'Lestaurtinib' of Supplementary Table 1),run:Lestaurtinib_02473_R3,Plate:MR010",35.7 nM
same,potency estimated from few doses,"Q6ZSR9; compound concentrations:100 nM and 1000 nM (sheet 'Lestaurtinib' of Supplementary Table 1),run:Lestaurtinib_02482_R2,Plate:MR011",76.6 nM
same,potency estimated from few doses,"Q6ZSR9; compound concentrations:100 nM and 1000 nM (sheet 'Lestaurtinib' of Supplementary Table 1),run:Lestaurtinib_02482_R3,Plate:MR011",65.6 nM
same,potency estimated from few doses,"Q6ZSR9; compound concentrations:100 nM and 1000 nM (sheet 'Lestaurtinib' of Supplementary Table 1),run:Lestaurtinib_02487_R1,Plate:MR012",71.7 nM
same,potency estimated from few doses,"Q6ZSR9; compound concentrations:100 nM and 1000 nM (sheet 'Lestaurtinib' of Supplementary Table 1),run:Lestaurtinib_02487_R2,Plate:MR012",66.6 nM
same,potency estimated from few doses,"Q6ZSR9; compound concentrations:100 nM and 1000 nM (sheet 'Lestaurtinib' of Supplementary Table 1),run:Lestaurtinib_02487_R3,Plate:MR012",81.2 nM
